Experiment [1] has as its target Insulin receptor (Homo sapiens) (UniProt P06213). The following applies: at 10 µM.
For experiment [2] the target is unchanged. The following applies: at 1 µM.
For experiment [3] the target is unchanged. The note with it: at 10 µM. The source holds these as a separate data set.
In experiment [4] the target is Interleukin-1 receptor-associated kinase 1 (Homo sapiens) (UniProt P51617). The following applies: at 1 µM.
Experiment [5] has the same target. The note with it: at 10 µM.
For experiment [6], the target named is T1, Interleukin-1 receptor-associated kinase 4 (Homo sapiens) (UniProt Q9NWZ3).
T1 sequence (whole entry): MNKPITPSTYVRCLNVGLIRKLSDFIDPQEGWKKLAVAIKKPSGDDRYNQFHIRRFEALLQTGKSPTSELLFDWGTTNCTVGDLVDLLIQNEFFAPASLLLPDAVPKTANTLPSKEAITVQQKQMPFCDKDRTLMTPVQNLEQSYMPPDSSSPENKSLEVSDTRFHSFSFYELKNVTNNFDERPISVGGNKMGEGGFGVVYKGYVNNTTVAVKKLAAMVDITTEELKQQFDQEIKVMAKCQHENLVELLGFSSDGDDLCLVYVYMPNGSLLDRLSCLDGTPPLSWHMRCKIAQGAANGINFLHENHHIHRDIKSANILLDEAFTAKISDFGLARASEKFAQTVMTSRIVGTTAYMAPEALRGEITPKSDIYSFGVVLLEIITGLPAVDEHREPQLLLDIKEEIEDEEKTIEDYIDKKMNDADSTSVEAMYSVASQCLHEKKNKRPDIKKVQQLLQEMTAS
The following applies: at 1 µM.

Experiment [7] deals with T1, Interleukin-1 receptor-associated kinase 4 (Homo sapiens). The note with it: at 10 µM.
The target in experiment [8] is Insulin receptor-related protein (Homo sapiens) (UniProt P14616). The following applies: at 1 µM.
The target is the same in experiment [9]. The note with it: at 10 µM.
The target of experiment [10] is T2, Tyrosine-protein kinase ITK/TSK (Homo sapiens) (UniProt Q08881).
T2 sequence (whole entry): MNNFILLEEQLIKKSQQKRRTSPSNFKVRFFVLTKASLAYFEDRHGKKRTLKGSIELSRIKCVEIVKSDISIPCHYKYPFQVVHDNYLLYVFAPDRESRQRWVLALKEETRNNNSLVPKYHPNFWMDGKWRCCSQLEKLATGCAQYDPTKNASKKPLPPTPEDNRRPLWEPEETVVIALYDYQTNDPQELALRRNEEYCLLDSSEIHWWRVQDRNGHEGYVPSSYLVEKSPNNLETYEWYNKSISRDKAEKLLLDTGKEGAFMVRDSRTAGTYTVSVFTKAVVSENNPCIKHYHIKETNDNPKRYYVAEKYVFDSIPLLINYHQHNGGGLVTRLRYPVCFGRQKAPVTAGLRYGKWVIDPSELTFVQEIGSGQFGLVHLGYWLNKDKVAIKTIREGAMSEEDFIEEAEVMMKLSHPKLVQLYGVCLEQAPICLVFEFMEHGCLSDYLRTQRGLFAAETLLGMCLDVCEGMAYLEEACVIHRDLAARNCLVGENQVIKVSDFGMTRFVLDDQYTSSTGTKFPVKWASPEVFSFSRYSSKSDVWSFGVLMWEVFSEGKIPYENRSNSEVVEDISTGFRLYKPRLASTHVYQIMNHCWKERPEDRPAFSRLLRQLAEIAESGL
The following applies: at 1 µM.

Experiment [11] addresses T2, Tyrosine-protein kinase ITK/TSK (Homo sapiens). The following applies: at 10 µM.
Experiment [12] deals with Tyrosine-protein kinase JAK2 (Homo sapiens) (UniProt O60674). The following applies: at 1 µM.
Experiment [13] has the same target. The note with it: at 10 µM.
The target of experiment [14] is T3, Tyrosine-protein kinase JAK3 (Homo sapiens) (UniProt P52333).
T3 sequence (whole entry): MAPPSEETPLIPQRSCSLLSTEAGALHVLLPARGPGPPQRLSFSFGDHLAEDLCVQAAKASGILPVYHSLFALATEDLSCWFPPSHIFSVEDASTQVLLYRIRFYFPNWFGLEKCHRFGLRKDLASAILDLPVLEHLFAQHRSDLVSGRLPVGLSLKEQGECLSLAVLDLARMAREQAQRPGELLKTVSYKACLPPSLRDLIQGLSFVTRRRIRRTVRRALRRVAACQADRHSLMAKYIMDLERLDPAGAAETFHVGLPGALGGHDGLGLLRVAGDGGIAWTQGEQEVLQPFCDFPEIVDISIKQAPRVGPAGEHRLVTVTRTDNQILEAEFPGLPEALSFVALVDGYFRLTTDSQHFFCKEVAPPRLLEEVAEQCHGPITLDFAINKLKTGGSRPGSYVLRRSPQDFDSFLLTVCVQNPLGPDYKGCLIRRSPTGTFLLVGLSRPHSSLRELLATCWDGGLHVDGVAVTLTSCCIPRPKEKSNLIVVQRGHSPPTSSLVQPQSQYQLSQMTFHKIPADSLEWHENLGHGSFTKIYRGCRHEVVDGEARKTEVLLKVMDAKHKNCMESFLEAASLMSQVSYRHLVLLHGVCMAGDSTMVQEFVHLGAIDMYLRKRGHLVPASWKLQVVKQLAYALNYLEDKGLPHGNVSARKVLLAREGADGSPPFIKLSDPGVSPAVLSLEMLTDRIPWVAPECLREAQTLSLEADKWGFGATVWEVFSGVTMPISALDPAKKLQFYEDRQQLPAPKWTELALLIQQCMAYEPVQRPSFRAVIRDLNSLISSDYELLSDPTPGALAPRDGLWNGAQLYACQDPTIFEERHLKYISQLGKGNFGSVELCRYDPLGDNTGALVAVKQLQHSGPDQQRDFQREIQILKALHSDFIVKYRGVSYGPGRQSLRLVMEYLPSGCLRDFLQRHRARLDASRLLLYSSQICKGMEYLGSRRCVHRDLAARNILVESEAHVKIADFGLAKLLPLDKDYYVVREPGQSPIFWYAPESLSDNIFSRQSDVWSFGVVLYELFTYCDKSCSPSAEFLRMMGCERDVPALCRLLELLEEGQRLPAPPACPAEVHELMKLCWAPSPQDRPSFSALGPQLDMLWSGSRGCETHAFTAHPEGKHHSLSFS
The following applies: at 1 µM.

In experiment [15] the target is T3, Tyrosine-protein kinase JAK3 (Homo sapiens). The following applies: at 10 µM.
Experiment [16] addresses Mitogen-activated protein kinase 8 (Homo sapiens) (UniProt P45983). The note with it: at 1 µM.
Experiment [17] has the same target. The note with it: at 10 µM.
Experiment [18] concerns the target Mitogen-activated protein kinase 9 (Homo sapiens) (UniProt P45984). The note with it: at 1 µM.
Experiment [19] shares this target. The following applies: at 10 µM.
In experiment [20] the target is Mitogen-activated protein kinase 10 (Homo sapiens) (UniProt P53779). The following applies: at 1 µM.
Sequence of Mitogen-activated protein kinase 10 (Homo sapiens) (P53779 whole entry): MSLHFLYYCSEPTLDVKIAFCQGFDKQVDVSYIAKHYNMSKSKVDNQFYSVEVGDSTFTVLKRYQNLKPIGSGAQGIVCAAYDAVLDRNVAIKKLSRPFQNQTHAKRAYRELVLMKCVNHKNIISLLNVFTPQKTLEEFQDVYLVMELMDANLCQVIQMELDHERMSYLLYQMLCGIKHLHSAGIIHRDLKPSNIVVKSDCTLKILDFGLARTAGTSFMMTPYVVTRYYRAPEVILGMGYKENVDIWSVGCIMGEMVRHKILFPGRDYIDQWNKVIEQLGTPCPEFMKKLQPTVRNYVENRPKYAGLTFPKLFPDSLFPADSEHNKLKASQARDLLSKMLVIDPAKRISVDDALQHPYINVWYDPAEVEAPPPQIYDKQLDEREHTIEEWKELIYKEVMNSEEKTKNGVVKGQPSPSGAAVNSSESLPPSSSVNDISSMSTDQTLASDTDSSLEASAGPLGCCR

Sequence of Insulin receptor (Homo sapiens) (P06213 28-758 limits assumed): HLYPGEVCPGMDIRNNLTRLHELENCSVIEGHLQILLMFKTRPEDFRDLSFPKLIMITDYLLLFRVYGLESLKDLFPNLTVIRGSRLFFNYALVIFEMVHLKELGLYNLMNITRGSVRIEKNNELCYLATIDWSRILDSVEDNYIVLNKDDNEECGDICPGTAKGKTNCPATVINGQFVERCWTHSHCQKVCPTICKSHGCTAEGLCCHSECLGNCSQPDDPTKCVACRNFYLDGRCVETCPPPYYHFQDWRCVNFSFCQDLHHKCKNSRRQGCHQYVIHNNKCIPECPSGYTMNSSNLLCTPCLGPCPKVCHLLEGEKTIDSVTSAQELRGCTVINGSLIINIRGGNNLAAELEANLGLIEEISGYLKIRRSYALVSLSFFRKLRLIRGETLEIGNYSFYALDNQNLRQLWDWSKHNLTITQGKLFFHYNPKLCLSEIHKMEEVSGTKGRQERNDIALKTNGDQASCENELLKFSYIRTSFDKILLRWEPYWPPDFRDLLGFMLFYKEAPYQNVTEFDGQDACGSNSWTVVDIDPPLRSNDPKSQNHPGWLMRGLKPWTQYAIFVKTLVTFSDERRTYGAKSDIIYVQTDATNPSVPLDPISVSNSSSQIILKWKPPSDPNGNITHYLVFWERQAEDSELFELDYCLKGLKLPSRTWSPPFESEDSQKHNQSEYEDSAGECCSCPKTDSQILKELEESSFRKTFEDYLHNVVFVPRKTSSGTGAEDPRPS
Sequence of Insulin receptor (Homo sapiens) (P06213 763-1382 limits assumed): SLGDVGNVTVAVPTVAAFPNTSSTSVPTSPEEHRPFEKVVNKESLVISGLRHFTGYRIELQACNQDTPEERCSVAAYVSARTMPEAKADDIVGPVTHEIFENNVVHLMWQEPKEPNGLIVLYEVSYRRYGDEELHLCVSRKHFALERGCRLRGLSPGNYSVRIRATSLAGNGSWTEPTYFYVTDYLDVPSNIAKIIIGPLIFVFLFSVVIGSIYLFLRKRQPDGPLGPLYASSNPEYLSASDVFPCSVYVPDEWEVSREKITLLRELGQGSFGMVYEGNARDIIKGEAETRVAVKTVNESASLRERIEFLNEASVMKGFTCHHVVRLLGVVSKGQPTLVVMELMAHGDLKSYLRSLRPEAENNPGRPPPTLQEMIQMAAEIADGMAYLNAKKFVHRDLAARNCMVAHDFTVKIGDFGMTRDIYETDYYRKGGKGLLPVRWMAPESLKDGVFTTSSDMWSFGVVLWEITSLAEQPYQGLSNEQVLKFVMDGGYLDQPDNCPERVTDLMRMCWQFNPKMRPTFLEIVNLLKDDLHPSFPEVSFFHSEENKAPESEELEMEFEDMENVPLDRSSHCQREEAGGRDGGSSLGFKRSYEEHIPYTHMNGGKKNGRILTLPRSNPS
Sequence of Mitogen-activated protein kinase 9 (Homo sapiens) (P45984 whole entry, looked up): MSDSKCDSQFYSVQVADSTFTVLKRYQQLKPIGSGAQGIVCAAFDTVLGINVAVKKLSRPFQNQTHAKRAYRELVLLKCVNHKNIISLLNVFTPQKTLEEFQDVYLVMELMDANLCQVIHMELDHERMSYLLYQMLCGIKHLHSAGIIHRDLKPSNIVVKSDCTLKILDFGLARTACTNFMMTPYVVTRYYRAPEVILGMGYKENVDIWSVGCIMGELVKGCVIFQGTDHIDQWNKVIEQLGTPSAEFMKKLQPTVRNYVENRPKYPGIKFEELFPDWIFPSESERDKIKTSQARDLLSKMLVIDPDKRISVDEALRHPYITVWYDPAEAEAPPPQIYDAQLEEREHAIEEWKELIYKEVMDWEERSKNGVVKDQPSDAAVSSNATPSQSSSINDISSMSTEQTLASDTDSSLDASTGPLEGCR
Sequence of Interleukin-1 receptor-associated kinase 1 (Homo sapiens) (P51617 whole entry, looked up): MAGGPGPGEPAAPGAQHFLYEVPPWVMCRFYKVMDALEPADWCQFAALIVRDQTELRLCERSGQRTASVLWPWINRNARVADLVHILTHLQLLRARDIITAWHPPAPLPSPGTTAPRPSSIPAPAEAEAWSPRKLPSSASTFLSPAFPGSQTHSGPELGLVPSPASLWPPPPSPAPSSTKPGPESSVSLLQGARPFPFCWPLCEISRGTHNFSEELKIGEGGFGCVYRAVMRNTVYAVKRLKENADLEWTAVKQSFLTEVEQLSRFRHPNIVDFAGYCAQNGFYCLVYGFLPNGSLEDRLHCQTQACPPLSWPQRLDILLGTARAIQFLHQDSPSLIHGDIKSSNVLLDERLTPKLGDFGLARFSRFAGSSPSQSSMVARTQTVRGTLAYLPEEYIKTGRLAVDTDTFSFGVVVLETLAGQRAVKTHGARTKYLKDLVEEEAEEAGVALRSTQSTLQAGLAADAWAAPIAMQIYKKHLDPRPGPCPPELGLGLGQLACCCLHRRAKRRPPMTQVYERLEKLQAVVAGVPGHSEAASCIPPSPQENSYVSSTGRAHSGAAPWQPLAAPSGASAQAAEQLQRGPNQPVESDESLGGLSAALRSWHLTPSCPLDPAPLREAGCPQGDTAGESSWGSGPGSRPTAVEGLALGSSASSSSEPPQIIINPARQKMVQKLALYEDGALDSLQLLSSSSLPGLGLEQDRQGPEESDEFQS
Sequence of Mitogen-activated protein kinase 8 (Homo sapiens) (P45983 whole entry): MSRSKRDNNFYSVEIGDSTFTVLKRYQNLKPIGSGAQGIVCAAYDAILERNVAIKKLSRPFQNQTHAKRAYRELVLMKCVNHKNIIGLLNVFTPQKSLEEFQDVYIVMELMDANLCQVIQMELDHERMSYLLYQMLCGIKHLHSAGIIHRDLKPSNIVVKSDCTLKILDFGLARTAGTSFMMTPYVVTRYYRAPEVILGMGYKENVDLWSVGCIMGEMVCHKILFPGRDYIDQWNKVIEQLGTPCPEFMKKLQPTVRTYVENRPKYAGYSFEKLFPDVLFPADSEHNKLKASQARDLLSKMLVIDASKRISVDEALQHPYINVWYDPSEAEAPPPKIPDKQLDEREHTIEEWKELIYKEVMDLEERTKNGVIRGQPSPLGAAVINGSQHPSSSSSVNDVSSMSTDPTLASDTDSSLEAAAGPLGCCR
Sequence of Tyrosine-protein kinase JAK2 (Homo sapiens) (O60674 whole entry): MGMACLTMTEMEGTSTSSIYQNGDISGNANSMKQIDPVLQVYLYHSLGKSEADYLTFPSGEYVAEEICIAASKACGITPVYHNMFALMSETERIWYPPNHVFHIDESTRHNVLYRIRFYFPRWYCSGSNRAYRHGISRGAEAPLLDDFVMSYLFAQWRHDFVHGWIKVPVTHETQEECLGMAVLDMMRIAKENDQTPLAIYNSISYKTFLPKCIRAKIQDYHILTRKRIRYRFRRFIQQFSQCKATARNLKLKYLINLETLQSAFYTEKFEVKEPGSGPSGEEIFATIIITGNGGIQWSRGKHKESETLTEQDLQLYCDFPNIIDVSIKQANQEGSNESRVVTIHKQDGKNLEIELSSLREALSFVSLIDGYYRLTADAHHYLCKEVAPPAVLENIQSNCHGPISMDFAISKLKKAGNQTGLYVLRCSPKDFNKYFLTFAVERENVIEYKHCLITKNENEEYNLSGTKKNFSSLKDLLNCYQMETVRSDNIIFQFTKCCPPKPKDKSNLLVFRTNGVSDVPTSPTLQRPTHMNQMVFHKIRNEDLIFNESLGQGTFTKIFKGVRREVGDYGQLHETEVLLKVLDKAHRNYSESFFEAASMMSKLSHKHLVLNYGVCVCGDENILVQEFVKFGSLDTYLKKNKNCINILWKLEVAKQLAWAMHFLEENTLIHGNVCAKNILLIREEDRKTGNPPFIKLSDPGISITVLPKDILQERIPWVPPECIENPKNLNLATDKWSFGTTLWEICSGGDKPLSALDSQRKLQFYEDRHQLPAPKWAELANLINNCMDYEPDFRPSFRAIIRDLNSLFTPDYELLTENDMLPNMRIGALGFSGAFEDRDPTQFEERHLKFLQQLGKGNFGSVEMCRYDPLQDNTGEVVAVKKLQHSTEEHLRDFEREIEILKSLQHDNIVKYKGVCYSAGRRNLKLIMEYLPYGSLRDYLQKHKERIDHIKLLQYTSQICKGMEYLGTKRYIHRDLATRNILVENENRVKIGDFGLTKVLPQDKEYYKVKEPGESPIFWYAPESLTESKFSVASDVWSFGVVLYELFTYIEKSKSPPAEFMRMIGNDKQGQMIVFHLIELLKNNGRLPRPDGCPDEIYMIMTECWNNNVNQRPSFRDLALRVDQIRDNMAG

In the case of `O=C(Nc1cccc(Nc2nccc(Nc3cccc(C(F)(F)F)c3)n2)c1)C1CC1`, the residual activity came out at 12% in [1]; 86% in [2]; 97% in experiment [3]; 81% in experiment [4]; 82% in experiment [5]; 50% in experiment [6]. The residual activity came to 44% in [7]; 13% in experiment [8]; 1% in [9]; 96% in [10]; 56% in experiment [11]; 19% in experiment [12]. The residual activity in experiment [13] came to 29%; in [14], 76%; in [15], 23%; in [16], 109%; in [17] it was 61%; in experiment [18] it was 102%. For the same compound, the figures for the residual activity in experiment [19] and in experiment [20] were 93% and 51%, respectively.
Take `CC(=O)O/N=C1\C(=C2\C(=O)Nc3cc(Br)ccc32)Nc2ccccc21`: the residual activity in [1] stood at 91%; in experiment [2] it was 102%; in [3] it was 81%; in experiment [4], 95%; in [5] it was 96%; in [6] it was 86%. The residual activity came out at 48% in experiment [7]; 109% in experiment [8]; 92% in experiment [9]; 82% in experiment [10]; 39% in experiment [11]; 103% in experiment [12]. For the same compound, the residual activity in [13] was 71%; in experiment [14] it was 75%; in experiment [15], 26%; in [16], 98%; in [17] it was 94%; in [18], 91%. Further, the figures for the residual activity in experiment [19] and in [20] were 94% and 77%, respectively.
Turning to `COc1ccc(CNc2nc(N(CCO)CCO)nc3c2ncn3C(C)C)cc1`, the residual activity in [1] came to 85%; in [2], 90%; in experiment [3], 77%; in experiment [4] it was 91%; in [5], 107%; in experiment [6], 71%. Moreover, the residual activity turned out to be 71% in experiment [7]; 92% in experiment [8]; 87% in experiment [9]; 94% in experiment [10]; 85% in [11]; 91% in experiment [12]. Besides, the residual activity is 99% in experiment [13]; 105% in [14]; 107% in experiment [15]; 104% in experiment [16]; 87% in experiment [17]; 83% in [18]. Besides, the values for the residual activity in [19] and in [20] were 85% and 75%, respectively.
Turning to `COc1ccc(OC)c2c(=S)c3ccccc3[nH]c12`, the residual activity in [1] was found to be 103%; in [2] it was 101%; in experiment [3], 89%; in experiment [4], 101%; in experiment [5], 102%; in experiment [6], 86%. The residual activity in [7] is 68%; in experiment [8], 106%; in experiment [9], 103%; in experiment [10] it was 98%; in experiment [11], 97%; in experiment [12] it was 88%. Besides, the residual activity turned out to be 102% in experiment [13]; 97% in [14]; 97% in [15]; 99% in [16]; 95% in [17]; 88% in [18]. In addition, the residual activity in experiment [19] was determined as 106%; in experiment [20], 80%.
Take `O=C1NC(=O)/C(=C/c2ccc3c(c2)OC(F)(F)O3)S1`: the residual activity in experiment [1] is 103%; in [2], 104%; in experiment [3], 98%; in experiment [4], 102%; in [5] it was 80%; in [6], 111%. Besides, the residual activity amounted to 106% in experiment [7]; 139% in experiment [8]; 99% in experiment [9]; 103% in [10]; 108% in [11]; 101% in experiment [12]. Also, the residual activity in experiment [13] was determined as 97%; in [14], 94%; in experiment [15] it was 63%; in [16], 106%; in experiment [17] it was 106%; in [18] it was 106%. For the same compound, the residual activity in [19] is 102%; in [20], 81%.
`CC(C)n1cnc2/c(=N/c3cccc(Cl)c3)nc(NCCO)[nH]c21`: the residual activity in [1] was 36%; in [2], 68%; in experiment [3], 17%; in [4], 76%; in [5], 34%; in [6], 44%. Also, the residual activity stood at 14% in experiment [7]; 96% in experiment [8]; 35% in experiment [9]; 76% in experiment [10]; 22% in [11]; 92% in [12]. Also, the residual activity in [13] is 89%; in experiment [14], 111%; in [15] it was 81%; in [16] it was 103%; in [17] it was 89%; in [18] it was 97%. The residual activity in [19] came to 105%; in experiment [20] it was 64%.

For the origin of these results see ChEMBL document CHEMBL2218924, “A broad activity screen in support of a chemogenomic map for kinase signalling research and drug discovery” (Biochem J, 2013).
